Source: PubChem BioAssay AID488853 (National Center for Advancing Translational Sciences (NCATS), 2010)
Active and inactive are the calls of the source. Calls follow the shape of the dose curve; as a rule, active = well fitted curve in the direction sought with a large enough effect; inconclusive = small, poorly fitted or top-dose-only effect, or another doubt; inactive = no such curve, though single readings can be large or run the other way.

The compounds below were run against Lysosomal acid glucosylceramidase (Homo sapiens) (UniProt P04062) (assay: qHTS Assay for Inhibitors and Activators of N370S glucocerebrosidase as a Potential Chaperone Treatment of Gaucher Disease: Activity in Non-Mutant Spleen Using Alternate Substrate Confirmation for Probe SAR). Settings: human spleen homogenate, resorufin-glucoside fluorescence, 40 min; series mostly up to 57.5 µM.
Source text: NIH Chemical Genomics Center [NCGC] NIH Molecular Libraries Probe Production Centers Network [MLPCN] MLPCN Grant: MH086442-01 Assay Submitter (PI): Wei Zheng Glucocerebrosidase (GC) catalyzes the hydrolysis of beta-glucocerebroside to glucose and ceramide in lysosomes. Mutations in the glucocerebrosidase gene result in Gaucher disease, an autosomal recessive lysosomal storage disorder. Many of the mutations encountered in patients with Gaucher disease are missense alterations that may cause misfolding, decreased stability and/or mistrafficking of this lysosomal protein. […] These inhibitors include iminosugar analogs and three non-iminosugar inhibitors identified from a previous HTS of 62,000 compounds with the wild type recombinant enzyme. However, the enhancement of enzyme activity by the chaperone action of an enzyme inhibitor must be balanced against the direct inhibition of the enzyme. An enzyme activator could also function as a chaperone by binding to the enzyme and helping to correct its misfolding and mistrafficking. While activators for GC have not yet been identified, they may have better therapeutic potential than inhibitors. Therefore the discovery and development of chemical activators may provide a new strategy for the chaperone therapy. We have optimized a new assay using N370S mutant GC derived from the spleen of a Gaucher patient. […] In addition, the MLPCN compound library has expanded, which increases the chance of finding new and better probes. This confirmation assay tests for compound activity in spleen homogenate containing wildtype enzyme using an alternate resorufin-based substrate.
NCGC Assay Protocol Summary: This is a fluorogenic enzyme assay with resorufin-beta-D-glucopyranoside as the substrate and wildtype glucocerebrosidase from human spleen homogenate as the enzyme preparation. Upon the hydrolysis of this fluorogenic substrate, the resulting product, […] which can be detected by a standard fluorescence plate reader. Data were normalized to the controls for basal activity (without enzyme) and 100% activity (with enzyme). The AC50 values were determined from concentration-response data modeled with the standard Hill equation. Assay buffer: 50 mM citric acid (titrated with potassium phosphate to pH 5.0), 100 mM potassium chloride, 10 mM sodium chloride, 1 mM magnesium chloride, 0.01% Tween-20. 1536-well assay protocol: (1) Add 2 ul/well of spleen homogenate (27 ug final) (2) Add 23 nL compounds in DMSO solution. The final titration was 0.5 nM to 58 uM. (3) Add 2 ul of substrate (1 mM final) (4) Incubate at 37C for 40 min. (5) Add 2 ul stop solution (1M NaOH and 1M Glycine mixture, pH 10) (6) Detect the assay plate in a ViewLux plate reader (PerkinElmer) with Ex=365 nm and Em=440nm. Keywords: Glucocerebrosidase, beta-glucosidase, Gaucher Disease, pharmacological chaperone, chaperone therapy, high throughput screening, glucocerebrosidase inhibitor, MLSMR, MLSCN, NIH Roadmap, qHTS and NCGC

Lysosomal acid glucosylceramidase (Homo sapiens), sequence (P04062 whole entry, looked up): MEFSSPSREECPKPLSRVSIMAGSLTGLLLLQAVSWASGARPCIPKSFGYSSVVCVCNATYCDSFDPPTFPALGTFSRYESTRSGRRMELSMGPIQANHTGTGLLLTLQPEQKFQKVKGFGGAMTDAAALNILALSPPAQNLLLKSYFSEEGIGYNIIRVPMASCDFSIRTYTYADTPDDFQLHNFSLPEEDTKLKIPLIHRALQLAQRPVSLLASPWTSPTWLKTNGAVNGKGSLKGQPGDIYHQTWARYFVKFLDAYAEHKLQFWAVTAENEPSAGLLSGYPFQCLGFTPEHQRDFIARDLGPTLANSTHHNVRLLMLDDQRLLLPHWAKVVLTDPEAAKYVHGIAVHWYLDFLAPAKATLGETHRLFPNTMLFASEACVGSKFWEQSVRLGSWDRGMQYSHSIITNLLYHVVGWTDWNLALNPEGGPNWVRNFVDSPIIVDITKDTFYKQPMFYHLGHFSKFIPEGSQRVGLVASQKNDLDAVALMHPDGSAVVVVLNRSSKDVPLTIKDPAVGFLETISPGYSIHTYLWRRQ

outcome, inactive:
Cc1cc(C)n2ncc(C(=O)NCc3ccccc3)c2n1, Cc1cccc(NC(=O)c2cnn3c(C)cc(C)nc23)c1, O=C(Nc1cnn(Cc2ccc(F)cc2)c1)c1cnn2c(C(F)F)cc(-c3ccccc3)nc12, Cc1cc(C)n2ncc(C(=O)Nc3ccc(C(C)(C)C)cc3)c2n1, Cc1cc(C)n2ncc(C(=O)NC(C)C)c2n1, Cc1cc(C)n2ncc(C(=O)NCC(C)C)c2n1, COc1ccc(NC(=O)c2cnn3c(C)cc(C)nc23)cc1, Cc1cc(C)n2ncc(C(=O)Nc3ccc(C)c(C)c3)c2n1, Cc1cc(C)n2ncc(C(=O)NCc3ccco3)c2n1, CC(=O)Nc1ccccc1NC(=O)c1cnn2c(C)cc(C)nc12, Cc1cc(C)n2ncc(C(=O)NC3CCC(C(C)(C)C)CC3)c2n1 (configuration not stated), CC(=O)Nc1ccc(NC(=O)c2cnn3c(C)cc(C)nc23)cc1, Cc1cc(C)n2ncc(C(=O)Nc3ccc(S(C)(=O)=O)cc3)c2n1, Cc1cc(C)n2ncc(C(=O)NC3CCCCC3)c2n1, COc1ccc(NC(=O)c2cnn3c(C)cc(C)nc23)cc1F, Cc1cc(C)n2ncc(C(=O)Nc3cccc(C(F)(F)F)c3)c2n1, COc1ccc(NC(=O)c2cnn3c(C)cc(C)nc23)cc1Cl, Cc1cc(C)n2ncc(C(=O)Nc3ccccc3)c2n1, Cc1ccc(NC(=O)c2cnn3c(C)cc(C)nc23)cc1, Cc1cc(C)n2ncc(C(=O)Nc3cccc(C#N)c3)c2n1, Cc1cc(C)n2ncc(C(=O)Nc3ccc4c(c3)OCO4)c2n1, Cc1cc(C)n2ncc(C(=O)Nc3ccccc3C)c2n1, Cc1cc(C)n2ncc(C(=O)Nc3ccc4c(c3)CCC4)c2n1, CC(=O)c1cccc(NC(=O)c2cnn3c(C)cc(C)nc23)c1, Cc1cc(C)n2ncc(C(=O)Nc3ccc(C(F)(F)F)cc3)c2n1, CCc1ccc(NC(=O)c2cnn3c(C)cc(C)nc23)cc1, Cc1cc(C)n2ncc(C(=O)Nc3ccc(C#N)cc3)c2n1, COc1ccc(NC(=O)c2cnn3c(C)cc(C)nc23)cc1OC, Cc1cc(C)n2ncc(C(=O)N3CCCC3)c2n1, Cc1cc(C)n2ncc(C(=O)Nc3ccc4c(c3)OCCO4)c2n1, C#Cc1ccc(NC(=O)c2cnn3c(C)cc(C)nc23)cc1, Cc1cc(C)n2ncc(C(=O)Nc3ccc(Br)cc3)c2n1, CNC(=O)c1cnn2c(C)cc(C)nc12, Cc1ccc(NC(=O)c2cnn3c(C)cc(C)nc23)c(C)c1, COc1cc(NC(=O)c2cnn3c(C)cc(C)nc23)cc(OC)c1OC, CC(=O)c1ccc(NC(=O)c2cnn3c(C)cc(C)nc23)cc1, Cc1cc(C)n2ncc(C(=O)Nc3ccncc3)c2n1
